The source of these data is PubChem BioAssay.

Structures are written as SMILES. Active and inactive are the calls of the source.

The nature of test [1]: A549 cell viability effects, profiling panel, calcein-AM fluorescence, 48 h, basal (AID 1162). As to conditions: higher = more signal.
A short description of test [2]: adipocyte viability effects, profiling panel, cell-based, 3T3-L1 adipocytes, calcein-AM fluorescence, 48 h, basal (AID 1163). The conditions noted are these: 3T3-L1 adipocytes viability, higher = more signal.
Test [3] can be described thus: HepG2 cell viability effects, profiling panel, calcein-AM fluorescence, 48 h, basal (AID 1164). The conditions noted are these: higher = more signal.
Test [4] is described as follows: MM1S cell viability effects, profiling panel, calcein-AM fluorescence, 48 h, basal (AID 1165).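 Further: viability of MM1S multiple myeloma cells under basal unstimulated conditions.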 As to conditions: higher = more signal.
The nature of test [5]: basal RPMI8226 viability, no added stimulus, profiling panel, cell-based, calcein-AM fluorescence, 48 h, PK04 Diversity Set (AID 1166).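 Further: cells grown under basal conditions without added stimulus.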 As to conditions: RPMI8226 myeloma viability, higher = more signal.
The nature of test [6]: basal HepG2 mitochondrial membrane potential changes, profiling panel, cell-based, JC-1 fluorescence, 24 h, 100 nL compound (AID 1167). As to conditions: higher = more signal.
The nature of test [7]: basal 3T3-L1 adipocyte mitochondrial potential changes, profiling panel, cell-based, JC-1 fluorescence, 3T3-L1 adipocytes, 24 h, 100 nL compound (AID 1168). The conditions noted are these: JC-1 mitochondrial fluorescence, higher = more signal, called active from +8 up or from −8 down.
Test [8] in a line: basal RPMI8226 mitochondrial membrane potential changes, profiling panel, cell-based, JC-1 fluorescence, 24 h, 100 nL compound (AID 1169). The conditions noted are these: RPMI8226 myeloma, JC-1 mitochondrial potential fluorescence, higher = more signal.
A short description of test [9]: basal MM1S mitochondrial membrane potential changes, profiling panel, cell-based, JC-1 fluorescence, 24 h, 100 nL compound (AID 1170). The conditions noted are these: higher = more signal.
The nature of test [10]: A549 lung cancer cell viability effects, profiling panel, resazurin fluorescence, 24 h, PK04 Diversity Set (AID 1171). As to conditions: higher = more signal, called active from +8 up or from −8 down. (Resazurin is reduced to fluorescent resorufin, in cell work by metabolically active cells.)
Further: test concentration not given here.

Take `O=C1OCCC/C=C\[C@H]2OC34C=CCN(c5ccc6ccccc6c5)C(=O)[C@H]3N(CCCCCO)C(=O)[C@@H]4C12` (stereo not given in full): the z-score in test [1] was 0.0648; in [2] it was 0.456; in test [3] it was 0.513; in test [4], 0.0795; in test [5], -0.681; in [6] it was 0.337. The z-score in test [7] was -0.318 (inactive); in test [8], 0.873; in [9], -0.505; in test [10], 0.123 (inactive).

Take `CN1C(=O)C2C=CC(C(O)c3c(F)cccc3Cl)N(NC(=O)OC(C)(C)C)C2C1=O` (stereo not given): the z-score in test [1] is -0.646; in test [2], -0.204; in test [3], -0.482; in test [4], -0.208; in test [5], -1.64; in [6], -1.25. Also, the z-score is -0.555 (inactive) in test [7], -0.715 in [8], 0.925 in test [9] and 0.143 (inactive) in test [10].

With `Cc1ccc(S[C@]2(C(=O)O)CC(=O)N(Cc3ccccc3C(F)(F)F)[C@@H]2c2ccc(CO)cc2I)cc1`, the z-score was 0.0342 in [1]; -0.217 in test [2]; -0.742 in test [3]; -3.22 in [4]; -1.5 in [5]; -1.06 in test [6]. In addition, the z-score in [7] was -0.438 (inactive); in test [8], -0.275; in test [9], -1.48; in [10] it was 0.834 (inactive).

With `COc1cc(OC)c(C(O)C2C=CC3C(=O)NC(=O)C3N2Nc2ccccn2)cc1Br` (stereo not given), the z-score in [1] is 0.837; in [2], -1.06; in test [3], 0.224; in test [4], -0.459; in test [5], -0.0109; in test [6], -0.866. Also, the z-score was 0.0212 (inactive) in test [7], 0.217 in test [8], 0.171 in test [9] and -0.924 (inactive) in test [10].

On to `O=C1OCCC=C[C@H]2OC34C=CCN(Cn5nnc6ccccc65)C(=O)[C@H]3N(CCO)C(=O)[C@@H]4C12` (stereo not given in full), for which the z-score in test [1] is -0.679; in [2] it was 0.432; in test [3], -0.556; in [4], 0.897; in test [5], -1.08; in [6], -0.298. In addition, the z-score was 0.756 (inactive) in test [7], 0.42 in test [8], -0.0431 in test [9] and 0.293 (inactive) in test [10].

On to `COc1cc2c(cc1O)C(c1cccs1)N(Cc1ccc([N+](=O)[O-])o1)CC2` (stereo not given), for which the z-score in test [1] is 0.383; in test [2] it was 0.0975; in [3] it was 0.859; in test [4] it was 0.647; in test [5], 0.174; in test [6], -0.771. Also, the z-score in [7] is 0.627 (inactive); in test [8], -0.185; in [9], 1.09; in [10] it was -1.63 (inactive).

As for `OCC1C=C(/C=C/c2ccccc2)CN1Cc1ccccc1Br` (stereo not given), the z-score in test [1] is -0.58; in [2] it was 1.21; in test [3], 0.0668; in test [4], -3.2; in [5] it was -3.64; in test [6], 1.35. Further, the z-score in test [7] is 0.401 (inactive); in [8] it was -0.923; in test [9] it was -1.87; in [10], -0.535 (inactive).

As to `COc1ccc([Si](C)(C)[C@H]2[C@H](CC(=O)N3CCC[C@H]3CO)O[C@@]3(C(=O)N(Cc4cccc(N5CCOC5=O)c4)c4ccccc43)[C@@H]2C)cc1`, the z-score was -0.0923 in [1]; 0.1 in test [2]; -0.0734 in test [3]; -2.19 in [4]; -3 in [5]; 2.76 in test [6]. Further, the z-score was -0.0541 (inactive) in test [7], -0.952 in [8], -0.0702 in [9] and 0.299 (inactive) in test [10].

Consider `C#CCN(C/C=C/c1ccccc1)[C@H](CO)c1ccccc1`, for which the z-score is -1.94 in test [1]; -0.27 in test [2]; -1.76 in [3]; -2.02 in test [4]; -1.96 in test [5]; -2.74 in test [6]. In addition, the z-score was -0.471 (inactive) in test [7], -0.746 in [8], 0.0614 in test [9] and -0.96 (inactive) in test [10].

In the case of `O=C1C2C=CC(C(O)c3ccc(F)cc3)N(Nc3ccc([N+](=O)[O-])cc3)C2C(=O)N1c1ccccc1` (stereo not given), the z-score is -0.755 in [1]; -0.376 in test [2]; 0.679 in test [3]; -0.06 in test [4]; -0.313 in test [5]; -0.382 in test [6]. Further, the z-score in test [7] is -0.287 (inactive); in test [8] it was -0.403; in test [9], -0.977; in test [10] it was 0.68 (inactive).

Consider `COc1ccc(C(=O)Nc2cccc(CN3C(=O)[C@]4(O[C@H](CCn5cc(CCO)nn5)[C@@H]([Si](C)(C)c5ccc(OC)cc5)[C@@H]4C)c4ccccc43)c2)cc1`, for which the z-score in [1] is -3.46; in [2] it was -0.42; in [3], -4.63; in test [4], -2.47; in test [5], -4.35; in [6], -2.18. Besides, the z-score is 1.51 (inactive) in test [7], -0.46 in test [8], -2.05 in test [9] and -6 (inactive) in test [10].

Regarding `CCOC(=O)[C@H]1C/C=C/C[C@H](C(=O)OCC)C(=O)O[C@H]2[C@@H](OC)O[C@H](CO)[C@@H](OC(=O)c3ccc(Br)cc3)[C@@H]2OC1=O`, the z-score was 0.645 in [1]; -0.009 in [2]; 0.404 in [3]; -3.12 in [4]; -3.75 in [5]; -0.971 in test [6]. Also, the z-score in [7] is -0.339 (inactive); in test [8], -0.935; in [9], -1.3; in test [10], -1.92 (inactive).

Consider `COc1cc2c(cc1OC)CN(C(=O)[C@H]1[C@@H]3C(=O)O[C@@H](c4ccccc4)[C@@H](c4ccccc4)N3[C@@H](c3ccccc3OCCO)[C@]13C(=O)Nc1ccc(C#CCCO)cc13)CC2`, for which the z-score in [1] was 0.228; in [2] it was -0.538; in test [3], -0.368; in test [4] it was -0.217; in test [5], -0.33; in test [6], -0.641. Also, the z-score in test [7] was 0.451 (inactive); in [8], -0.377; in [9], -0.96; in [10], 0.426 (inactive).

For the molecule `COC(=O)[C@]1(CCC(=O)OC(C)(C)C)N=C(c2ccc(OCCCO)cc2)O[C@@H]1c1ccccc1`, the z-score in [1] is -1.32; in [2], 0.899; in test [3], -1.08; in [4], -3.43; in [5] it was -3.1; in test [6], -2.23. The z-score in test [7] was -0.205 (inactive); in test [8] it was -0.734; in test [9] it was 0.903; in [10], -1.99 (inactive).

Take `Cc1c(NC(=O)/C(C#N)=C/c2cccc([N+](=O)[O-])c2)c(=O)n(-c2ccccc2)n1C`: the z-score in test [1] is 4.01; in [2], 1.31; in [3], 0.461; in test [4], 0.943; in test [5] it was 2.4; in test [6] it was 0.69. The z-score in test [7] is -1.08 (inactive); in [8], -0.122; in [9], -0.054; in test [10], -0.133 (inactive).
